Experimental data reported in the supplement of paper PMC10849652.
The full data set covers some 7,900 targets. This sample favours those with a hit. About 0.6% of all pairs of compound and target were hits.

Columns and labels:
Test in all cases: log2 fold change, soluble protein after heating vs DMSO (PISA); higher = thermal stabilisation; K562 cells, 10 uM, 30 min; active = over 0.2 and 3.5 SD of the protein, either way, in both replicates (recomputed)
[1] = compound: C1=CC=C(C=C1)[C@H](COC2=CC3=C(C=C2)NC(=O)N3)NC(=O)C4=CC=CN(C4=O)CC5=CC(=C(C=C5)F)F
How it was run: (§1)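 Values are thermal stability changes relative to control samples and are taken from duplicates. They are stated as log2 fold changes. Before quantification by TMTpro 16plex LC-MS/MS with equalised channel sums, K562 cells at 2×10^6 cells/mL were treated with 10 μM compound for 30 min, heated in aliquots for 3 min across 48°C-58°C, pooled, extracted in PBS with 0.5% NP-40 at 4°C, and centrifuged at 21,000xg for 90 min to give the soluble supernatant.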

[2] = compound: CC1=C(SC2=C1C(=N[C@H](C3=NN=C(N32)C)CC(=O)N)C4=CC=C(C=C4)Cl)C
How it was run: as §1

[3] = compound: CC1=C2C(=CC=C1)N=C(N(C2=O)C3=CC=CC=C3C)CN4C=NC5=C(N=CN=C54)N
How it was run: as §1

[4] = compound: Cc1sc2c(c1C)C(c1ccc(Cl)cc1)=N[C@@H](CC(=O)OC(C)(C)C)c1nnc(C)n1-2
How it was run: as §1

[5] = compound: c1ccc([C@@H]2C[C@H]2NC2CCNCC2)cc1
How it was run: as §1

Measured: log2 fold change

VTI1B (UniProt Q9UEU0)
UniProt Q9UEU0, sequence (Q9UEU0 whole entry, looked up): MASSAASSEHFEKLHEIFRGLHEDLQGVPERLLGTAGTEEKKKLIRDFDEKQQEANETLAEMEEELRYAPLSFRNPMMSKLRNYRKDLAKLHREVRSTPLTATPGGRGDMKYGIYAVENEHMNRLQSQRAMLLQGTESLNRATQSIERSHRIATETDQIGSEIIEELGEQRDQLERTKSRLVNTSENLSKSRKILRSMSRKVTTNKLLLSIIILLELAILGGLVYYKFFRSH
inactive: [1] 0.015 | [2] -0.002 | [3] 0.045 | [4] -0.032 | [5] 0.02

WDR46, A0A0G2JJL1
inactive: [1] 0.129 | [3] -0.546 | [4] 0.303

TOM1L2 (UniProt Q6ZVM7)
UniProt Q6ZVM7, sequence (Q6ZVM7 whole entry, looked up): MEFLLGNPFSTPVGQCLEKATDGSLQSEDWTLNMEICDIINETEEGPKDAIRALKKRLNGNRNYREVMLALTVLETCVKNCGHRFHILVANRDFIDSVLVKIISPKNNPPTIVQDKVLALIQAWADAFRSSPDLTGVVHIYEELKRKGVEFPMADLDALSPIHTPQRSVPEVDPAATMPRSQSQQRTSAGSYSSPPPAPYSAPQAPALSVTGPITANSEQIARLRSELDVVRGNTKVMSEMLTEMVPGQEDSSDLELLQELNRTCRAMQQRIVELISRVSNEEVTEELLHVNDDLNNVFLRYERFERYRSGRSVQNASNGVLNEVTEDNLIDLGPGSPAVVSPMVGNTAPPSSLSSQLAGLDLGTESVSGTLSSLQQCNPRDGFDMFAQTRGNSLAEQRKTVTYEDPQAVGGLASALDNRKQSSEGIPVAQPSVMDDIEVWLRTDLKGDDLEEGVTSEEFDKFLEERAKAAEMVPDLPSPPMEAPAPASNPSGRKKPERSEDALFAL
inactive: [2] 0.138 | [3] 0.101 | [5] -0.001

WEE1 (UniProt P30291)
UniProt P30291, sequence (P30291 whole entry, looked up): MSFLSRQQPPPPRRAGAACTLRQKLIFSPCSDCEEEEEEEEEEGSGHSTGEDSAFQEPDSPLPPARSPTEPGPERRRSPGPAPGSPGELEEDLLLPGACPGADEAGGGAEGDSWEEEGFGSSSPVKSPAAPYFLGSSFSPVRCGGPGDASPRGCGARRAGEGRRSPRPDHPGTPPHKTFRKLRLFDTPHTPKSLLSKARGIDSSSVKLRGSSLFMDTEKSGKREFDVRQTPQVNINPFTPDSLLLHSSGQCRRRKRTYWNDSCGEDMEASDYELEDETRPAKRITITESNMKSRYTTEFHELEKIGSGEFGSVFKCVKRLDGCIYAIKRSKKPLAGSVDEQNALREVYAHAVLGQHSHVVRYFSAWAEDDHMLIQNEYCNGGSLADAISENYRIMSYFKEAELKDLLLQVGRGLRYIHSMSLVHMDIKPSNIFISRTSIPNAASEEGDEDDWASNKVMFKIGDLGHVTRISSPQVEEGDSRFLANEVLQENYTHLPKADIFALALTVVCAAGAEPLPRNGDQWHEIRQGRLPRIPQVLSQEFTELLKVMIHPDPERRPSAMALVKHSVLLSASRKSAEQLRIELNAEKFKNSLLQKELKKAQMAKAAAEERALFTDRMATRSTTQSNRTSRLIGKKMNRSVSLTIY
inactive: [1] 0.116 | [2] -0.031 | [3] -0.059 | [4] 0.132 | [5] 0.11

UBR2 (UniProt Q8IWV8)
UniProt Q8IWV8, sequence (Q8IWV8 whole entry, looked up): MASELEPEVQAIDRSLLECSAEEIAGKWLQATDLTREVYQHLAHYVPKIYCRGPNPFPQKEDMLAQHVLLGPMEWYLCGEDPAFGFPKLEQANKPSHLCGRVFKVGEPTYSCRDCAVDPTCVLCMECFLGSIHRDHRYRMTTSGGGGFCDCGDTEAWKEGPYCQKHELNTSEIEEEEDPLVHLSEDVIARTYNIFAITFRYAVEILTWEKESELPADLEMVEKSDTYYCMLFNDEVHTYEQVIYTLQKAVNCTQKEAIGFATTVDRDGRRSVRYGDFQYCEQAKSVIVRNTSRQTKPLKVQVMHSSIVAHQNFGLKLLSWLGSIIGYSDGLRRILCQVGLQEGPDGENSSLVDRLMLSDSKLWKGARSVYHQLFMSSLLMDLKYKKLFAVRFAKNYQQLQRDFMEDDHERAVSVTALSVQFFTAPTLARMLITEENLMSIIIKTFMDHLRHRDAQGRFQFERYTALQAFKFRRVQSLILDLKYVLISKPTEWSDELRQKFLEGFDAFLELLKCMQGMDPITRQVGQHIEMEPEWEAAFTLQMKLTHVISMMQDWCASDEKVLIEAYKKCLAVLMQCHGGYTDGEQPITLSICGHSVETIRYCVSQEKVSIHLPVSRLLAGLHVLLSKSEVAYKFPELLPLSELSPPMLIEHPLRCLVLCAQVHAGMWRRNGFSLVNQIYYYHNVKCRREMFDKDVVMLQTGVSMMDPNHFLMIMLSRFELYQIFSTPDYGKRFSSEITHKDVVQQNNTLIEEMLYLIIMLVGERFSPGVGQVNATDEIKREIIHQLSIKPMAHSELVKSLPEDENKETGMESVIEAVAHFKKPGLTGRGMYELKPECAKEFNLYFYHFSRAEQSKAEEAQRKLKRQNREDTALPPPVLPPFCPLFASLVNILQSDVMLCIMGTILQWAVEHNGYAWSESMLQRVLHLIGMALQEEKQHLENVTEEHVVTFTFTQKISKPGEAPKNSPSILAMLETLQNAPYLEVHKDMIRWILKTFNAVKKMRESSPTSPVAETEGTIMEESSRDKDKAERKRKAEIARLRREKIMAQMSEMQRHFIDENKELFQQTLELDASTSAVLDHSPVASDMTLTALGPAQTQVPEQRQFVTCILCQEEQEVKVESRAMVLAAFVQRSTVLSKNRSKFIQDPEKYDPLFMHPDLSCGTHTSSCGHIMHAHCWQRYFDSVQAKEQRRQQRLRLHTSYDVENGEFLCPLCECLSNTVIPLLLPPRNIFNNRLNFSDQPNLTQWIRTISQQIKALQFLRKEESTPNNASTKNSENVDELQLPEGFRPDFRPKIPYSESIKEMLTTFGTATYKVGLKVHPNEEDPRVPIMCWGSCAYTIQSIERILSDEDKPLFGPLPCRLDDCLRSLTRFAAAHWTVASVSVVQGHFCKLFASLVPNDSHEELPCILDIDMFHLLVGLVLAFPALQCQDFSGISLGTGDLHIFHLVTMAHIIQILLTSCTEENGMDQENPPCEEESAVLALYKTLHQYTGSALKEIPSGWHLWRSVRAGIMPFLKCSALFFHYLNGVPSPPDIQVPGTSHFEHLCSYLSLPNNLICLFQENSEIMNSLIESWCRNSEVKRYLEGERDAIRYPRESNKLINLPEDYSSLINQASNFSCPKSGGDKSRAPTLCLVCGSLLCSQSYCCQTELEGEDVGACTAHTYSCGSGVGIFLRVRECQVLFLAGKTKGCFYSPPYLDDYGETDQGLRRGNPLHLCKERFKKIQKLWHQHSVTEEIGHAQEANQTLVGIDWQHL
inactive: [1] -0.16 | [2] 0.04 | [3] 0.009 | [4] -0.014 | [5] -0.28

TOM1 (UniProt O60784)
inactive: [1] -0.077 | [4] 0.039

TTC26
inactive: [1] 0.06 | [3] 0.02 | [4] 0.198

VDAC1 (UniProt C9JI87)
inactive: [1] -0.132 | [2] -0.004 | [5] 0.137

TTC33 (UniProt Q6PID6)
UniProt Q6PID6, sequence (Q6PID6 whole entry, looked up): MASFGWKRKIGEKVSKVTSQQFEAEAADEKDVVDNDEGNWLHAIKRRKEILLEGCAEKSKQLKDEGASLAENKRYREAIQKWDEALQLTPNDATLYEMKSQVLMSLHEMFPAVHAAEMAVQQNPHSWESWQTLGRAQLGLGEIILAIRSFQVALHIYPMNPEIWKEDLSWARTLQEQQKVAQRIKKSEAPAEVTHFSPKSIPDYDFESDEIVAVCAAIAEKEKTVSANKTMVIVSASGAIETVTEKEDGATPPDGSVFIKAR
inactive: [1] -0.142 | [2] 0.018 | [3] 0.073 | [5] 0.019

TMEM214 (UniProt Q6NUQ4)
UniProt Q6NUQ4, sequence (Q6NUQ4 whole entry, looked up): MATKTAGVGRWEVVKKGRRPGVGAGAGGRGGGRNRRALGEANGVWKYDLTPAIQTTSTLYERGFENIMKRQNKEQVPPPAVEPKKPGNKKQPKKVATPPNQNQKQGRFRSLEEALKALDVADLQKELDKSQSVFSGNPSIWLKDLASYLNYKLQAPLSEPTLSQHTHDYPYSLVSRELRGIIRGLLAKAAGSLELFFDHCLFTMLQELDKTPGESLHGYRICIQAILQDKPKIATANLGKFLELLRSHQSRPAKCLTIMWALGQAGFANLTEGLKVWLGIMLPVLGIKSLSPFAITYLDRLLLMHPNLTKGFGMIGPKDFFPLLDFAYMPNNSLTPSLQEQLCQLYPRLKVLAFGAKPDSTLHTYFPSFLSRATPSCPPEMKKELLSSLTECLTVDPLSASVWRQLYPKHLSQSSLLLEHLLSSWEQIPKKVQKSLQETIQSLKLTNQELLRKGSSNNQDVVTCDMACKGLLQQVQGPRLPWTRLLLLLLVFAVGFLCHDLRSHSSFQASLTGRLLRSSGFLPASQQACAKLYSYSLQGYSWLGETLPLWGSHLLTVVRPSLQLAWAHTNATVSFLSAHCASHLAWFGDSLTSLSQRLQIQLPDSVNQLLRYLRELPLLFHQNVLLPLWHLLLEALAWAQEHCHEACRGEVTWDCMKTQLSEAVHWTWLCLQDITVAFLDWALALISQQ
inactive: [1] 0.023 | [2] 0.044 | [3] 0.005 | [4] -0.002 | [5] -0.024

UBC (UniProt P0CG48)
UniProt P0CG48, sequence (P0CG48 whole entry, looked up): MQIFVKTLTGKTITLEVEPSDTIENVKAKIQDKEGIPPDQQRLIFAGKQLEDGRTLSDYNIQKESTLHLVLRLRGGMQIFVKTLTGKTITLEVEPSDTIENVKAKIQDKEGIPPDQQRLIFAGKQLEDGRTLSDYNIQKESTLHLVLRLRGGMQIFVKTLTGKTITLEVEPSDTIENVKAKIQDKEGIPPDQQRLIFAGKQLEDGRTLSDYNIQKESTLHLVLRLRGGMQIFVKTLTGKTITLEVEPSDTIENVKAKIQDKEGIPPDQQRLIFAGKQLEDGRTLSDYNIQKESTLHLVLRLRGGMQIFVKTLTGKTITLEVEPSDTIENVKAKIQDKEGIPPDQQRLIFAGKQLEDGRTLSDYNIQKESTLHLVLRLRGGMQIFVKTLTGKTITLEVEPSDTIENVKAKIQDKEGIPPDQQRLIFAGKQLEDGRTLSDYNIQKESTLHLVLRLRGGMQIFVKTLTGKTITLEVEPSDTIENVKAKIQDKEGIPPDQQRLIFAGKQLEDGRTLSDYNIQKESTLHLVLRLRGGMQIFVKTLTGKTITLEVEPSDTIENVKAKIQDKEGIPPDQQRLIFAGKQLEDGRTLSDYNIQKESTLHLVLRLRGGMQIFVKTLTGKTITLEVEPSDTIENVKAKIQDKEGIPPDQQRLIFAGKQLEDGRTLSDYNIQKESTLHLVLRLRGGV
inactive: [1] 0.023 | [2] 0.087 | [3] 0.058 | [4] -0.019 | [5] -0.061
